Test systems include MELK; MERTK; MET; MKK7; MKNK1; MKNK2.
Holding throughout (conditions): concentration: 1 μM, replicates: in singlicate; n = 1
The subject of a further experiment is T1, MEK5.
T1 construct: gene MAP2K5

In another experiment the test system is T2, MEK6.
T2 construct: gene MAP2K6

A further experiment deals with T3, MINK.
T3 construct: gene MINK1

A further experiment has as its system T4, MLCK.
T4 construct: gene MYLK3
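Note: KINOMEscan kinase panel screen.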

Consider `CC(=O)N1CCN(c2ccc(Nc3nccc(-c4sc(C(C)C)nc4-c4cccc(NS(=O)(=O)c5cccc(Cl)c5)c4)n3)cn2)CC1` [GSK1660437], for which the “%Inh” value stood at 99.8% in the experiment on MEK5; 0% in the experiment with MEK6; 57% with MELK; 44% in the experiment on MERTK; 0% in the experiment on MET; 18% with MINK. The “%Inh” value is reported as 0% with MKK7, 7% in the experiment on MKNK1, 51% in the experiment with MKNK2 and 0% in the experiment on MLCK.

For `c1ccc(-c2n[nH]cc2Nc2ccnc3ccccc23)nc1` [GW694077], the “%Inh” value worked out at 31% with MEK5; 8% in the experiment with MEK6; 21% in the experiment with MELK; 0% with MERTK; 100% in the experiment on MET; 61% in the experiment with MINK. In addition, the “%Inh” value with MKK7 was 0%; in the experiment on MKNK1 it was 13%; with MKNK2, 85%; with MLCK, 2%.

Take `Cc1ccc(C(=O)Nc2ccc(Nc3ccnc4cc(-c5nccs5)ccc34)cc2O)cc1.Cl` [GW494702]: the “%Inh” value with MEK5 amounted to 99.9%; in the experiment with MEK6 it was 0%; in the experiment on MELK, 1%; in the experiment on MERTK, 24%; with MET, 0%; in the experiment with MINK, 47%. Also, the “%Inh” value in the experiment on MKK7 is reported as 0%; in the experiment on MKNK1, 22%; in the experiment on MKNK2, 8%; in the experiment on MLCK it was 12%.

Regarding `Nc1ncc(-c2ccc3nccc(-c4ccncc4)c3c2)cc1S(=O)(=O)N1CCOCC1` [GSK1627798], the “%Inh” value in the experiment on MEK5 was found to be 15%; in the experiment with MEK6 it was 0%; in the experiment on MELK, 0%; in the experiment on MERTK, 12%; in the experiment with MET it was 0%; in the experiment on MINK, 10%. The “%Inh” value in the experiment with MKK7 is recorded as 5%; with MKNK1, 0%; with MKNK2, 3%; with MLCK it was 0%.

For the molecule `CCCCc1nn2ncccc2c1-c1ccnc(Nc2ccc(N3CCN(C)CC3)cc2)n1` [GW684941], the “%Inh” value in the experiment on MEK5 is 98.9%; in the experiment with MEK6, 0%; in the experiment on MELK it was 0%; in the experiment on MERTK, 56%; with MET, 8%; in the experiment with MINK, 43%. For the same molecule, the “%Inh” value is on record as 0% in the experiment on MKK7, 9% in the experiment on MKNK1, 64% in the experiment with MKNK2 and 0% with MLCK.

Turning to `Cn1cc(-c2ccc3c(c2)CCN3C(=O)Cc2cccc(F)c2)c2c(N)ncnc21` [GSK2603358], the “%Inh” value with MEK5 was 99.9%; with MEK6, 0%; in the experiment on MELK, 9%; with MERTK, 49%; in the experiment on MET, 61%; in the experiment on MINK, 0%. Besides, the “%Inh” value in the experiment on MKK7 was determined as 32%; in the experiment with MKNK1, 2%; in the experiment on MKNK2, 21%; with MLCK it was 16%.

As for `O=C(Nc1n[nH]c2nc(-c3ccc(O)cc3)ccc12)C1CC1` [SB-710363], the “%Inh” value amounted to 81% with MEK5; 0% in the experiment on MEK6; 46% in the experiment with MELK; 8% in the experiment with MERTK; 0% in the experiment with MET; 72% in the experiment on MINK. Moreover, the “%Inh” value with MKK7 was 0%; with MKNK1 it was 43%; in the experiment on MKNK2, 54%; in the experiment with MLCK it was 57%.

As for `CCn1c(-c2nonc2N)nc2c(C#CC(C)(C)O)ncc(OCCCCN)c21.O=C(O)C(F)(F)F.O=C(O)C(F)(F)F` [GSK507274], the “%Inh” value came out at 0% in the experiment with MEK5; 0% with MEK6; 1% with MELK; 30% in the experiment with MERTK; 0% with MET; 0% with MINK. Moreover, the “%Inh” value amounted to 0% in the experiment on MKK7, 0% with MKNK1, 11% in the experiment on MKNK2 and 13% in the experiment with MLCK.

Take `O=C(NC1CCN(c2ccnc(Nc3ccc(F)cc3)n2)C1)c1cc2ccccc2s1` (stereo not shown) [GSK1379716]: the “%Inh” value in the experiment on MEK5 is reported as 8%; in the experiment with MEK6 it was 1%; with MELK it was 0%; in the experiment with MERTK, 38%; with MET, 0%; in the experiment with MINK, 0%. Moreover, the “%Inh” value in the experiment on MKK7 was determined as 0%; with MKNK1, 3%; with MKNK2, 7%; with MLCK it was 8%.

For `COc1cc(Nc2nccc(N3CCC(NC(=O)c4cc5ccccc5s4)C3)n2)cc(OC)c1OC` (stereo not shown) [GSK1379760], the “%Inh” value in the experiment with MEK5 came to 88%; with MEK6, 0%; with MELK, 15%; in the experiment with MERTK it was 45%; in the experiment on MET, 31%; with MINK it was 0%. Also, the “%Inh” value is reported as 38% in the experiment with MKK7, 30% with MKNK1, 21% with MKNK2 and 0% in the experiment with MLCK.

Turning to `CCS(=O)(=O)c1ccc(OC)c(Nc2nccc(-c3c(-c4cccc(NC(=O)c5c(F)cccc5F)c4)nn4ncccc34)n2)c1` [GSK326180], the “%Inh” value in the experiment with MEK5 was determined as 99.6%; in the experiment with MEK6 it was 0%; with MELK it was 0%; in the experiment with MERTK, 9%; in the experiment on MET, 2%; in the experiment on MINK it was 0%. The “%Inh” value in the experiment on MKK7 is given as 14%; with MKNK1, 3%; with MKNK2 it was 12%; in the experiment on MLCK, 0%.

For the molecule `Cc1occc1-c1ncc(OC[C@@H](N)Cc2c[nH]c3ccccc23)cc1-c1ccc2[nH]nc(C)c2c1.O=C(O)C(F)(F)F` [GSK682037], the “%Inh” value was 76% with MEK5; 13% in the experiment on MEK6; 50% in the experiment on MELK; 66% in the experiment on MERTK; 45% in the experiment with MET; 97.2% in the experiment on MINK. The “%Inh” value with MKK7 was found to be 17%; in the experiment with MKNK1 it was 0%; with MKNK2, 0%; in the experiment on MLCK, 39%.

Turning to `Nc1n[nH]c2cnc(-c3ccccc3)cc12` [SB-642124], the “%Inh” value in the experiment with MEK5 is reported as 52%; in the experiment with MEK6 it was 0%; with MELK, 28%; with MERTK it was 43%; in the experiment with MET it was 0%; in the experiment with MINK it was 53%. In addition, the “%Inh” value is on record as 0% with MKK7, 13% with MKNK1, 8% in the experiment with MKNK2 and 1% with MLCK.

With `Cc1ccc(F)c(C(=O)Nc2cccc(-c3nn4ccccc4c3-c3ccnc(Nc4cccc(F)c4)n3)c2)c1F` [GSK361061], the “%Inh” value is 95% with MEK5; 18% with MEK6; 12% with MELK; 75% in the experiment on MERTK; 58% in the experiment on MET; 17% in the experiment with MINK. In addition, the “%Inh” value was 10% with MKK7, 21% in the experiment with MKNK1, 0% with MKNK2 and 5% in the experiment with MLCK.

Consider `COC(=O)Nc1nc2cc(Oc3ccc(NC(=O)Nc4cc(C(F)(F)F)ccc4F)cn3)ccc2[nH]1.Cl.Cl` [GW681170], for which the “%Inh” value with MEK5 was 51%; in the experiment with MEK6 it was 0%; in the experiment with MELK, 6%; with MERTK, 95.7%; in the experiment with MET, 73%; in the experiment with MINK, 18%. Also, the “%Inh” value in the experiment on MKK7 is given as 0%; in the experiment on MKNK1 it was 36%; in the experiment on MKNK2, 88%; with MLCK, 0%.

For `CSc1cccc2c(-c3ccncn3)c(-c3ccc(F)cc3)nn12` [GW514786], the “%Inh” value was 15% in the experiment on MEK5; 0% in the experiment with MEK6; 20% with MELK; 39% in the experiment with MERTK; 23% in the experiment with MET; 5% in the experiment on MINK. Also, the “%Inh” value in the experiment on MKK7 amounted to 0%; in the experiment on MKNK1, 14%; in the experiment on MKNK2 it was 1%; with MLCK, 0%.

These data come from article PMC5540273 (PLoS ONE, 2017).
